# Test results as given in the supplement of paper PMC3545927.
# The list shows a part of the results. How many sequences the whole screen found active is unknown.
# Molecular target: furin, P09958
# Test: furin cleavage Z-score vs untreated control; higher = more cleavage, active = 3.5 or more, inactive = 1 or less, 8 variable residues between constant flanks
# Outline: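 Read counts from sequencing released DNA gave abundance for each bead-bound 8-mer peptide–cDNA fusion cut by purified furin over 7.5, 15 or 30 min. The cleavage Z-score compares log counts with furin-free reactions after lowess adjustment and median absolute deviation scaling.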
# 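Further: purified furin at 1:10 enzyme:substrate in 50 mM HEPES pH 7.5.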
# furin, P09958, sequence (P09958 whole entry): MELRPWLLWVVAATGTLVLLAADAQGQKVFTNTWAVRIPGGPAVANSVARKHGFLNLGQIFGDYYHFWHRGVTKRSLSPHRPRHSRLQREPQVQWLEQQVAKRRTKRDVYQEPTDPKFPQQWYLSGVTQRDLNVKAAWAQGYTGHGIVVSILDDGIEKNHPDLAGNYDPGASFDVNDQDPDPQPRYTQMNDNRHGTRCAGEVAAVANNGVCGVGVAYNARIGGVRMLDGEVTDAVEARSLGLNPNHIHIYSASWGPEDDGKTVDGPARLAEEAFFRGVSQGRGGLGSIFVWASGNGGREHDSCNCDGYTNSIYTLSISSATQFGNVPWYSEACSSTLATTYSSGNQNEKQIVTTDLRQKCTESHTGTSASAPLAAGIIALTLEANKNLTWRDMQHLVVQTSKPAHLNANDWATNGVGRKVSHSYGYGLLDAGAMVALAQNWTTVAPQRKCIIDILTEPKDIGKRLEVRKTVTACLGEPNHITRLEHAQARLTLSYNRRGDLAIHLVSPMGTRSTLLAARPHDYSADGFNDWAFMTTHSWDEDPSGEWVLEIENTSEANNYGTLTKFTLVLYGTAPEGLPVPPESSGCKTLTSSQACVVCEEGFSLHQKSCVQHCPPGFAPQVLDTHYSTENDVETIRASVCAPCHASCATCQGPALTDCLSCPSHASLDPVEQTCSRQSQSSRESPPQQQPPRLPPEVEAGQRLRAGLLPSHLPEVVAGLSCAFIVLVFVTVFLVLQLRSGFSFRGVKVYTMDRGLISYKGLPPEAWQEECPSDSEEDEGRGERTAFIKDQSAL
Sequence,furin cleavage Z-score (7.5 min),furin cleavage Z-score (15 min),furin cleavage Z-score (30 min)
CAMSGRRLREAGNASASA [FS-1468],3.25,3.96 (active),3.6 (active)
CAGGGGGGGGAGNASASA [NE1],1.03,0.409 (inactive),1.54
CAMSGEVPSTAGNASASA [HC1095],-0.208 (inactive),-0.846 (inactive),0.503 (inactive)
CAEGGRRRREAGNASASA [FS-1318],4.58 (active),3.64 (active),2.94
CAGGGRTRREAGNASASA [FS-427],3.88 (active),3.57 (active),2.42
CAPPLEGEPGAGNASASA [HC1355],0.988 (inactive),0.95 (inactive),0.522 (inactive)
CAGKSVKKRSAGNASASA [FS-161],8.72 (active),12 (active),9.51 (active)
CAGKSLKKRSAGNASASA [FS-1198],10.8 (active),8.86 (active),8.35 (active)
CAPEKGGRKPAGNASASA [HC1445],0.667 (inactive),-1.91 (inactive),-0.0787 (inactive)
CATCRNMWSGAGNASASA [HC1186],1.45,1.34,0.472 (inactive)
CAIVVTSTWVAGNASASA [HC2144],0.282 (inactive),-0.196 (inactive),0.858 (inactive)
CAIFWRKKRKAGNASASA [FS-337],4.37 (active),3.52 (active),5.53 (active)
CALLVRKKRKAGNASASA [FS-824],9.19 (active),10.5 (active),8.06 (active)
CAHLVRKKRKAGNASASA [FS-1339],10.2 (active),11.5 (active),10.3 (active)
CASGSKKKRKAGNASASA [FS-1278],-1.57 (inactive),0.447 (inactive),0.492 (inactive)
CAATCTANHDAGNASASA [HC1267],-0.592 (inactive),0.126 (inactive),0.634 (inactive)
CAAVMGSSYGAGNASASA [HC1463],-0.652 (inactive),0.469 (inactive),-0.776 (inactive)
CALVFFCFAWAGNASASA [HC545],-0.625 (inactive),-0.493 (inactive),-2.31 (inactive)
CAKYNRGRRKAGNASASA [FS-1598],-1.68 (inactive),1.26,2.34
CARNTNRRPQAGNASASA [HC167],0.367 (inactive),0.97 (inactive),-0.345 (inactive)
CAKSNRFRRQAGNASASA [FS-453],9.35 (active),7.39 (active),5.76 (active)
CAAKRRTRRQAGNASASA [FS-1443],9.31 (active),8.38 (active),7.06 (active)
CAAKRRFRRQAGNASASA [FS-521],11.3 (active),11.5 (active),9.92 (active)
CAKNNRGRRQAGNASASA [FS-1018],8.48 (active),8.87 (active),9.25 (active)

Sequence,furin cleavage Z-score (7.5 min),furin cleavage Z-score (15 min),furin cleavage Z-score (30 min)
CAATVCARAQAGNASASA [HC956],-0.452 (inactive),0.685 (inactive),-0.234 (inactive)
CAKNEVFCVQAGNASASA [HC1441],-0.977 (inactive),-0.752 (inactive),-0.637 (inactive)
CAERTTPCSGAGNASASA [HC1973],-0.657 (inactive),0.759 (inactive),0.0382 (inactive)
CAVVCCFMSYAGNASASA [HC106],0.2 (inactive),-0.139 (inactive),-1.5 (inactive)
CAMEEWSQHLAGNASASA [HC7],-0.124 (inactive),0.451 (inactive),0.398 (inactive)
CAGKRRFRRQAGNASASA [FS-783],8.34 (active),7.16 (active),6.56 (active)
CAGMLRQRRPAGNASASA [FS-1001],-1.01 (inactive),-1.53 (inactive),-1.03 (inactive)
CAKARRFVEQAGNASASA [FS-2121],-0.772 (inactive),0.447 (inactive),-0.0659 (inactive)
CAGHGRQERSAGNASASA [FS-530],1.31,3.84 (active),3.39
CAFAERQRRSAGNASASA [FS-1588],11.1 (active),11 (active),10.4 (active)
CAFAERSGRGAGNASASA [FS-1322],-0.454 (inactive),0.465 (inactive),0.178 (inactive)
CAGTTRQRRSAGNASASA [FS-1458],9.35 (active),9.67 (active),7.94 (active)
CAGRHCVRRSAGNASASA [FS-163],3.46,4.86 (active),4.64 (active)
CAGSSGGPLLAGNASASA [HC742],-1.42 (inactive),-0.944 (inactive),-0.396 (inactive)
CAEVPCHRPQAGNASASA [HC2422],1.53,0.977 (inactive),-0.457 (inactive)
CAHVCCSMSYAGNASASA [HC1995],-0.946 (inactive),-0.551 (inactive),-0.241 (inactive)
CASTPCSAHGAGNASASA [HC2576],-0.871 (inactive),0.825 (inactive),-0.885 (inactive)
CAIKLGALTGAGNASASA [HC630],-0.745 (inactive),-0.643 (inactive),-1.94 (inactive)
CAGMMLAEQFAGNASASA [HC1021],0.171 (inactive),0.335 (inactive),-0.461 (inactive)
CASKRDHRRSAGNASASA [FS-1411],1.79,-0.35 (inactive),0.449 (inactive)
CARHRRQRRSAGNASASA [FS-707],10.1 (active),10.5 (active),8.1 (active)
CARHRRLRGPAGNASASA [FS-1825],-1.67 (inactive),-0.893 (inactive),-1.28 (inactive)
CASCARHRRSAGNASASA [FS-90],4.64 (active),3.79 (active),4.71 (active)
